Screening results deposited in PubChem BioAssay by National Center for Advancing Translational Sciences (NCATS).
Pf Dd2 inh: blocks in vitro growth of P. falciparum Dd2; P. falciparum Dd2 growth, SYBR Green, 72 h; Potency, µM (highest dose often 28.9 µM), usual class: inhibitors; actives 4.3% (n = 120,000); AID 1347417; active = well fitted inhibition curve with a large enough effect; note: nearly all actives have a fitted effect of over 65% in size
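Readout: SYBR Green fluorescence, 485 nm excitation, 535 nm emission, after ~16 h lysis at 37C. Before that, Dd2-infected red cells (2.5% hematocrit) grew 72 h with compound, 29 uM top final concentration.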
Hits are given with their value; – = inactive; [ ] = remark or other dose. The sample as a whole holds a higher share of hits than the screen did.

SMILES	Pf Dd2 inh
CCn1nccc1C(=O)N1CCC2(CC1)NC(=O)N(c1ccc(F)cc1)N2	–
CN1CCN(c2ccc(-c3cn(C)c(=O)n4cc(COc5ccnn5C)nc34)cn2)CC1	–
COc1ccc(CNC(=O)c2ccc3c(Cl)c4c(nc3c2)CCCC4)c(OC)c1	–
CN(C)C(=O)C1CN(C(=O)Nc2cccc(Cl)c2)CC12CCOCC2 (stereo not drawn)	–
Cc1noc(C)c1S(=O)(=O)N1CCC2(C1)C(=O)Nc1ccccc12 (stereo not drawn)	–
O=C(Nc1ccc(F)c(Cl)c1)N1CCC2(CC1)Oc1ccccc1C(=O)N2Cc1ccccc1F	–
C[C@H]1[C@@H]2[C@@H](O)C([C@H](C)C(=O)NCc3ccccn3)CC[C@@]2(C)CC[C@@H]1NC(=O)c1ccc(C#N)cc1 (stereo partly drawn)	8.91µM
O=C(Cn1nc2c(cc1=O)CCCCC2)Nc1cccc(C(F)(F)F)c1	–
O=C(O)C(c1cccc2c1OCC2)N1CCC(OCc2cccnc2)CC1 (stereo not drawn)	–
O=C(c1ccc(C(F)(F)F)cc1)N1CCC2(C1)C(=O)N(Cc1ccccc1)c1ccccc12 (stereo not drawn)	–
CC(=O)N1C[C@@H]2CCCN3CCC[C@@H]([C@H]23)[C@H]1CCCC(=O)N(C)C1CCN(C)CC1	–
COc1cccc(-c2cc(-c3ccccc3)nc3c(C)noc23)c1	14µM
O=C(c1ccc2c(c1)N(Cc1ccccc1F)C(=O)c1ccccc1S2=O)N1CCOCC1 (stereo not drawn)	–
O=C(N[C@@H]1CCOC[C@H]1Oc1ccccn1)c1ccc(N2CCCC2=O)cc1	–
CC(C)n1c(CCNC(=O)CC[C@H]2NC(=O)c3ccccc3NC2=O)nc2ccccc21	–
Cc1ccccc1N1Cc2c(NCC3CC3)ncnc2N(C)CC1=O	–
CCOC(=O)c1cccc(NC(=O)N2CC[C@@H](CC(=O)NCCSC)[C@@H](CC)C2)c1	–
CCOC(=O)c1c(C)oc2nc(C)nc(N3CCN(c4ccc(C)cc4C)CC3)c12	–
Cc1cc(N2CCN(c3cccc(C(F)(F)F)c3)CC2)n2nc(-c3ccccc3C)nc2n1	11.2µM
Cc1ccc(-c2ccccc2CN)c(C)c1	5.01µM
Cc1ccc(C)c(OCCn2cc(C(=O)c3ccco3)c3ccccc32)c1	1µM
CC(C)(C)OC(=O)N1CCC(c2c(C(=O)N3CCN(c4ncccn4)CC3)cnn2-c2cccc(F)c2)CC1	–
Cc1nc(CCC(=O)N2CCc3c(nc(-c4ccccc4)[nH]c3=O)C2)n[nH]1	–
COC(=O)[C@H]1CCCN1C(=O)[C@@H]1C[C@H](NC(=O)Nc2ccc(F)cc2F)CN1C(=O)CSC	–
O=C1CCN(S(=O)(=O)c2ccccc2)CCCC(C(=O)NC2CCCC2)CCN1 (stereo not drawn)	–
SMILES	Pf Dd2 inh
CC(C)(C)OC(=O)N1CCC(c2c(C(=O)N3CCCCC3)cnn2-c2ccc(F)cc2)CC1	–
Clc1ccc(-c2cnc([C@@H]3COCCN3C3CCC3)[nH]2)cc1	–
Cc1cc(C)n(-c2nc3ccccc3nc2Nc2ccc(Cl)cc2Cl)n1	–
Cc1ccc(CCNC(=O)Cn2c(-c3cccs3)cc3ccccc32)cc1	13µM
CCc1ccccc1NC(=O)Cn1c(C)cc2nc3n(c(=O)c21)CCCCC3	–
Cc1ccc(-c2nnc(C3CN(C(=O)c4ccco4)CC34CCOCC4)o2)cc1 (stereo not drawn)	–
CC1=C(C(=O)Nc2ccccc2)C(c2cccc(C)c2)N2C(CC(=O)NC3CC3)=CSC2=N1 (stereo not drawn)	–
CCCCN(CCCNC(=O)c1cc(Nc2ccc(OC)c(OC)c2)nc2ccccc12)Cc1ccccc1	2.24µM
COc1ccc(NC(=O)c2ccc3c(c2)CCN3S(=O)(=O)c2ccc(C)cc2)cc1Cl	8.9µM
CC(=O)Nc1ccc(NC(=O)CN2C(=O)NC3(CCOCC3)C2=O)cc1	–
Cc1cnc(-c2cccnc2)n1CC1CCN(C(=O)c2ccco2)CC1	–
COc1cc2c(cc1-c1c(-c3ccccc3)ncn1CCCO)CCC2	12.6µM
COc1cccc(NC(=O)N[C@H]2CCN(C(=O)CSC)[C@@H]2C(=O)N[C@@H](CCCNC(=O)CSC)C(N)=O)c1	–
O=C(NCCc1noc(-c2ccccc2)n1)C1CCCCC1	–
CCOC(=O)c1c(C)[nH]c(C)c1S(=O)(=O)N(C)CC(=O)Nc1cccc(Cl)c1C	–
c1ccc(-c2noc(-c3cncnc3Nc3ccc4c(c3)OCO4)n2)cc1	5.6µM
CCn1cc(C(=O)NCc2ccccc2OC)c(=O)c2cc(S(=O)(=O)N3CCCCC3)ccc21	10µM
CN(Cc1cnccn1)C(=O)c1cc(COc2ccc3c(c2)OCO3)[nH]n1	–
Cc1ccc(C(=O)N2CCCC3(CCNCC3)CC2)c2ccccc12	–
O=C(c1ccc2c(c1)N(Cc1ccc(Cl)cc1)C(=O)c1ccccc1S2=O)N1CCOCC1 (stereo not drawn)	–
CCn1c(SCC(=O)Nc2cc(Cl)ccc2OC)nc2c([nH]c3ccccc32)c1=O	–
COc1ccc(OCCn2cc(C(=O)c3ccco3)c3ccccc32)cc1	1µM
CCN1c2cc(C(=O)NCc3ccc(OC)cc3)ccc2C(=O)N2CCCCCC21 (stereo not drawn)	–
N#Cc1ccc(S(=O)(=O)N2CCC(Cc3nc(-c4cccnc4)n[nH]3)C2)cc1 (stereo not drawn)	–
C[C@H]1[C@@H]2[C@@H](O)C([C@H](C)C(=O)NCc3cccs3)CC[C@@]2(C)CC[C@@H]1NC(=O)COc1ccccc1 (stereo partly drawn)	–
SMILES	Pf Dd2 inh
O=C(Cc1cccc(F)c1)NCc1nnc2cc(-c3nc(C4CC4)no3)ccn12	–
CCOc1ccc(Nc2c(S(=O)(=O)c3ccc(C)cc3)cnc3ccccc23)cc1	–
COc1ccc(-n2nc(C(=O)N(C)c3cccc(C(F)(F)F)c3)c3c4ccccc4n(C)c3c2=O)cc1	–
COc1ccc(CN2CCC3(Cc4ccccc4NC3=O)C2)cc1 (stereo not drawn)	10µM
CNC(=O)[C@@H]1CN(C(=O)c2cc3ccccc3[nH]2)C[C@H]1COC	–
Cc1ccc2sc(N(CCCN(C)C)C(=O)c3ccco3)nc2c1C	8.9µM
Cc1cc(N2CCC(NC(=O)c3ccc4nc[nH]c4c3)C2=O)ccc1F (stereo not drawn)	–
Cc1ccccc1C(=O)NCC(c1ccc(N(C)C)cc1)N1CCCC1 (stereo not drawn)	–
COc1ccc(C)cc1NC(=O)c1oc2ccc(S(=O)(=O)N3CCCCC3)cc2c1C	–
O=C(c1ccoc1)N1CCC2(CC1)CC(OCC1CC1)CCO2 (stereo not drawn)	–
COC(=O)[C@@H](C)NC(=O)[C@H]1CN(C(=O)c2cccnc2)CCN1C(C)=O	–
COCCN1C(=O)CS(=O)C12CCN(S(=O)(=O)c1c(C)noc1C)CC2 (stereo not drawn)	–
Cc1ccc(-n2nc3n(c2=O)CCN(C(=O)c2ccc(Cl)nc2)C3)cc1	–
CCN1CCN(C(=O)C2CCc3nc(N4CCN(C(=O)C5CCC5)CC4)sc3C2)CC1 (stereo not drawn)	–
O=C(c1cccc(CC2CCNCC2)c1)N1CCOCC(O)C1 (stereo not drawn)	–
O=C(COc1ccccc1)NC[C@H]1Cn2c(-c3ccc(F)cc3)cnc2CO1	–
COc1ccc(/C=C/c2ccc3c(c2)C(=O)N2C[C@@H](NC(=O)c4cccn4C)C[C@H]2C(=O)N3)cc1	–
CCc1nc(-c2c3n(c(=O)n(Cc4ccc(OC)cc4)c2=O)CCCCC3)no1	–
c1ccc(CC2=NOC3(CCN(Cc4c[nH]c5ccccc45)CC3)C2)cc1	13µM
CN(C)c1ccc(CN2CCc3nc(C4CC4)nc(-c4ccc(O)cc4)c3CC2)cc1	–
Cc1ccccc1-c1nc2cc3c(cc2cc1CN1CCC[C@H]1CO)OCO3	–
CC1(C)CN(C(=O)C2CCN(C(=O)C3CCCC3)CC2)CC1(C)O (stereo not drawn)	–
Cc1ccc(CNC(=O)N2CCC(CC(=O)NC3CC3)C2)cc1 (stereo not drawn)	–
Cc1c(F)cccc1CN1CCC2(CC1)CC(c1ccccc1)C(=O)N2C (stereo not drawn)	–
CN1CCCC1c1nc(C2CNC2)no1 (stereo not drawn)	–
